The full list was thinned out, with hits kept by preference.
PGK inhibitor: qHTS Assay to Find Inhibitors of Phosphoglycerate Kinase. PGK/GAPDH coupled, Kinase-Glo luminescence, 60 min. Phosphoglycerate kinase, glycosomal (Trypanosoma brucei brucei), P07378. Potency, µM (doses to about 57.5 µM), for the others: at the highest dose activity change, negative = inhibition, usual class: inhibitors. actives 0.043% (n = 380,000). AID 602233, 2012; also: potency is read from the fitted curve at half-maximal effect; nearly all actives have a fitted effect of over 60% in size
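Luminescent ATP detection (Kinase-Glo Plus) follows a 60-minute room-temperature incubation, with wells lacking PGK as controls. Buffer: 100 mM TEA (pH 7.6), 5 mM MgCl2, 0.01% Tween-20. Coupling enzyme GAPDH (100 nM final) supplies unstable 1,3-BPG in-well.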
PI5P4Ka inh: qHTS for Inhibitors of phosphatidylinositol 5-phosphate 4-kinase (PI5P4K) | PI5P4Kalpha enzyme, ADP-Glo luminescence, 60 min; active compounds read low | max response, % | AID 652105, 2013 | Phosphatidylinositol 5-phosphate 4-kinase type-2 alpha (Homo sapiens), P48426 | actives 1.2% (n = 330,000); active = max response of -50% or lower; inconclusive = between -30% and -50%; inactive = -30% or higher; also: value at the top dose of about 77 µM
Target sequence (P48426 whole entry, looked up): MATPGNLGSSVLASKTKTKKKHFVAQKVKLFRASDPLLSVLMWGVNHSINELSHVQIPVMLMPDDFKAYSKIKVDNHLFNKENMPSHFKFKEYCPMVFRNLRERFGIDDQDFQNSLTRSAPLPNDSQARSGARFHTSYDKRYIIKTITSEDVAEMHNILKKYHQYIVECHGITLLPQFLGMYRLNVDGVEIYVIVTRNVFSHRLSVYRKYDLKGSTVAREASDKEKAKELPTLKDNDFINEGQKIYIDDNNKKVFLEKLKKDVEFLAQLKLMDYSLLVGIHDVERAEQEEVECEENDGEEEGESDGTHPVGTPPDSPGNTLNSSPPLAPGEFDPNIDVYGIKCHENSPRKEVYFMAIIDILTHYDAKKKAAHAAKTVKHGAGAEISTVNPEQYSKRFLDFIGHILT
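Luminescence from ADP-Glo served as readout of PI5P4Kalpha activity in a qHTS format. Reaction: enzyme, substrate, compound, ATP at 5 microM final, 60 min at RT.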
Tb PFK inh: qHTS Assay to Find Inhibitors of T. brucei phosphofructokinase; ATP-dependent 6-phosphofructokinase (Trypanosoma brucei brucei), O15648; T. brucei PFK, ADP-Glo luminescence; Potency, µM (doses to about 57.5 µM), for the others: top-dose activity, negative = inhibition, most hits filed as inhibitors; actives 0.17% (n = 330,000);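 also: potency is read from the fitted curve at half-maximal effect; 0% = uninhibited 1x PFK enzyme wells and -100% = no-enzyme wells; nearly all actives have a fitted effect of over 60% in size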
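Compounds were pin-transferred as a titration series up to 57 uM into substrate buffer (0.5 mM F6P, 0.1 mM ATP, pH 8.0), then 1.25 nM PFK was added and reactions ran 45 min before ADP-Glo detection.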
Pin1 inh: qHTS Assay to Find Inhibitors of Pin1 | Peptidyl-prolyl cis-trans isomerase NIMA-interacting 1 (Homo sapiens), Q13526 | Pin1 FP peptide displacement, HiFluor488, 10 min | Potency, µM (top dose mostly 115 µM), without a hit: at the top dose activity, negative = inhibition, usual class: inhibitors | actives 0.009% (n = 390,000) | AID 504891, 2011; active = well fitted inhibition curve with a large enough effect in the polarisation, with a control signal flat, not every such curve was filed as active; inconclusive = small, poorly fitted or top-dose-only effect, or effect the other way, or a change in a side signal; inactive = no such curve, though single readings can be large or run the other way; the % refers to the polarisation; also: potency is read from the fitted curve at half-maximal effect
Target sequence (Q13526 whole entry, looked up): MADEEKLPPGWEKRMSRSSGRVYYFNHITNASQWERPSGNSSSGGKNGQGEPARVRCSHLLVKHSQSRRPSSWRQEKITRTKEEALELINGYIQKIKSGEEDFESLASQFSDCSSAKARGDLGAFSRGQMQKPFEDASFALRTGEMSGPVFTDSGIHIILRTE
PI4K2A inh: qHTS for small molecular inhibitors of PI4K2A. AID 1346378, 2018. actives 0.13% (n = 420,000). activity change, negative = inhibition, % at 76.9 µM. purified PI4K2A, ADP-Glo luminescence, 1 h; active compounds read low. Phosphatidylinositol 4-kinase type 2-alpha (Homo sapiens), Q9BTU6; in the data active = activity change below about -50%; inconclusive = mostly about -30% to -49%;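 also: -100% = wells without enzyme as full effect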
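PI4K2A activity was measured by ADP-Glo luminescence: enzyme (4 ug/mL stock) and phosphatidylinositol (1.2 mM stock) in Tris pH 7.5/MgCl2/EGTA/Triton X-100 buffer were reacted with ATP (300 microM stock) for one hour at ambient temperature.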
Starred values were filed as active, the others as inactive; i = inactive; ? = inconclusive; . = no result shown. Unless noted, calls follow the shape of the dose curve; as a rule, active = well fitted curve in the direction sought with a large enough effect; inconclusive = small, poorly fitted or top-dose-only effect, or another doubt; inactive = no such curve, though single readings can be large; an effect the other way counts as inactive or inconclusive. Unless noted, % is scaled to controls: 0 for no effect and ±100 for the full control effect.

SMILES | PGK inhibitor | PI5P4Ka inh | Tb PFK inh | Pin1 inh | PI4K2A inh
O=C(NC12CC3CC(CC(C3)C1)C2)OC1CN2CCC1CC2 (stereo unspecified) | i | 8.4 | -1.1% | 2.0% | 2.0
Cc1ccc(-n2c(/C=C/c3ccccc3)nc3ccccc3c2=O)cc1Cl | -2.6% | . | . | 5.1% | -1.7
O=C(N/N=C/c1c(O)n(CCC2=CCCCC2)c(=O)[nH]c1=O)c1ccccc1 | i | -60.4* | 0.1% | 1.5% | -0.2
O=C(Nc1nc2ccccc2s1)c1cccn(Cc2ccccc2)c1=O | 7.9% | . | . | 66.8% | -2.4
Cc1c(P(=S)(c2ccccc2)c2ccccc2)c2ccccc2n1C | . | . | . | 0.3% | -0.3
O=C1NC(=O)N(c2cccc(F)c2)C(=O)/C1=C/c1ccc(N2CCOCC2)cc1 | 3.2% | -61.2* | -15.2% | 15.2% | -1.6
O=C1NC(=S)N(c2ccc(F)cc2)C(=O)/C1=C/c1ccco1 | . | . | 6.75µM* | . | .
C=CCN1C(=O)/C(=C/c2cc(C)n(-c3cccnc3)c2C)C(=O)NC1=S | -6.3% | -66.8* | 13.2% | -3.0% | -8.2
O=C1NC(=O)C(=Cc2ccc(Sc3ccccc3)o2)C(=O)N1 | -1.1% | -51.7* | -2.1% | ? | -23.4
CCCc1nc(SC)ncc1C(=O)Nc1ccc(Cl)cc1C(=O)c1ccccc1 | -3.3% | . | . | 31.2% | -0.1
O=C1NC(=O)C(=Cc2ccc(-c3ccc(F)cc3O)o2)C(=O)N1 | -12.3% | -87.3* | ? | 8.7% | ?
O=[N+]([O-])c1ccc(O)c([N+](=O)[O-])c1 | -7.4% | -29.4 | . | -10.5% | -2.4
O=C(O)c1ccc([N+](=O)[O-])c([N+](=O)[O-])c1 | -11.6% | -50.4* | . | -8.0% | -3.1
O=C(N/N=C/c1c(O)n(CCC2=CCCCC2)c(=S)[nH]c1=O)c1ccccc1 | 3.3% | -58.8* | 11.4% | ? | 0.6
CCN(CC)Cc1nccn1-c1ccc([N+](=O)[O-])cc1C(=O)c1ccccc1Cl | . | . | . | . | 1.0
COc1ccc(OC)c(N=Cc2c(O)[nH]c(=O)[nH]c2=O)c1 | -4.5% | -55.8* | -1.2% | ? | -4.1
Cc1ccc(-n2sc3ccccc3c2=O)cc1 | 3.4% | -104.1* | 9.53µM* | 6.8% | -8.1
O=C1CN=C(c2ccccc2)c2cc(Cl)ccc2N1Cc1ccc(Cl)cc1 | -6.1% | . | . | -1.3% | 0.3
O=C(CN1CCCC1=O)Nc1ccccc1 | 1.8% | 7.4 | -4.1% | -5.3% | -0.3
CCCN(CCC)C(=O)Cc1c(-c2ccc(Cl)cc2)nc2ccc(Cl)cn12 | . | . | . | . | -1.9
CCCCC(=O)N/N=C/c1c(O)n(CCc2ccccc2)c(=O)[nH]c1=O | i | -57.8* | 6.5% | 9.0% | 1.8
Cc1ccc(C)c(CN2C(=O)c3ccccc3S(=O)(=O)c3ccc(C(=O)N4CCCCCC4)cc32)c1 | . | . | . | 26.3% | -2.3
O=C1NC(=S)N(C2CC2)C(=O)/C1=C/c1ccc2c(c1)CCN2CCCCl | -8.9% | -73.9* | -7.7% | -5.4% | -26.5
CC(C)(O)C(=O)Nc1ccc([N+](=O)[O-])c(C(F)(F)F)c1 | 4.5% | 7.7 | -4.8% | -3.2% | 2.7
C/C(=N\NC(=O)c1ccccc1O)c1c(O)n(Cc2ccccc2)c(=O)[nH]c1=O | -11.9% | -70.8* | 0.1% | 1.2% | -0.3
O=C1NC(=O)C(Sc2ccccc2[N+](=O)[O-])C(=O)N1 | 0.5% | -54.0* | -22.7% | -0.2% | ?
CCn1cc(C(=O)NCCc2ccc(OC)c(OC)c2)c(=O)c2cc(S(=O)(=O)N(C)C3CCCCC3)ccc21 | -9.6% | . | . | 19.2% | -3.7
COc1ccc(C(=O)CN2CCOCC2)cc1F | -1.1% | -2.6 | 2.2% | ? | 8.6
NNc1ccccc1 | . | . | . | . | -2.1
O=C(/C=C/c1c[nH]c2ccccc12)c1c(O)n(CCc2ccccc2)c(=O)[nH]c1=O | i | -56.1* | 0.7% | ? | -1.8
